Compound activity: PubChem BioAssay, NMMLSC
This is a sample that favours compounds with a hit; in the whole collection about 0.4% have one here.
Cdc42 wt GTP: changes GTP binding to wildtype human Cdc42 | P60953 | GST-Cdc42 beads, Bodipy-GTP binding, flow cytometry; actives lie on both sides | percent activity (GTP binding), % at 10 µM | hit rate 0.2% among 190,000 | AID 761;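 active = percent activity GTP binding at least 20 points away from the 100% baseline, either down as inhibitor or up as activator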;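 also: median bead fluorescence of bound Bodipy-FL-GTP at 100 nM; 0% = excess unlabeled GTP control and 100% = no compound control; below 100% means less GTP binding so inhibitor and above means activator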
Target sequence (P60953 whole entry, looked up): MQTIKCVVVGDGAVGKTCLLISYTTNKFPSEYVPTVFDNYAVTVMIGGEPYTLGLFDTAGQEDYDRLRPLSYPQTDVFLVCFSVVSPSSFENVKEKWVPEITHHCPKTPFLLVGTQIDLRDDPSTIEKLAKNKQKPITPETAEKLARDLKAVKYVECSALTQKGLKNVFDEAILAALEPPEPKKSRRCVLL
Rab2A wt mod: changes GTP binding to wildtype dog Rab2A, up or down; GST-Rab2 wt beads, Bodipy-GTP binding, flow cytometry; GTP binding activity, % at 10 µM; hit rate 0.19% among 190,000;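 active = GTP binding activity at least 20 points away from 100%, either lowered or raised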;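 also: 0% = beads with excess unlabeled GTP and 100% = no-compound control corrected for plate trend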
HRas wt GTP bind: changes GTP binding to wildtype human HRas. GTP binding activity, % at 10 µM. AID 759. GST-Ras wt beads, Bodipy-FL-GTP binding, flow cytometry; actives lie on both sides. P01112. hit rate 0.14% among 190,000;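 active = GTP binding activity at least 20% away from the 100% baseline, either lowered as inhibitor or raised as activator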;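 also: 0% = unlabeled GTP competition control and 100% = no-compound control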
Target sequence (P01112 whole entry, looked up): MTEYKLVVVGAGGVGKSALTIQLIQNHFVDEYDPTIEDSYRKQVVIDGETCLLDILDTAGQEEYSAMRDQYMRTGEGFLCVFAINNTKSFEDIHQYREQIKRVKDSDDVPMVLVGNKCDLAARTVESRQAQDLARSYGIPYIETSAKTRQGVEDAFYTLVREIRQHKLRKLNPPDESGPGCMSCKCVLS
Rac1 wt GTP bind: alters GTP binding to wildtype human Rac1 | P63000 | GST-Rac1 beads, fluorescent GTP binding, flow cytometry; actives lie on both sides; 0 = cold GTP competed, 100 = untreated | GTP binding activity (% of control), % at 10 µM | hit rate 0.27% among 190,000 | AID 757;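 active = GTP binding activity at least 20 points away from the 100% control level, either lower or higher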
Rab7 wt GTP bind: dog Rab7 wildtype GTP binding, inhibitors and activators; GST-Rab7 beads, fluorescent GTP binding, flow cytometry; actives lie on both sides; untreated = 100%, excess cold GTP = 0%; hit rate 0.055% among 190,000; GTP binding activity (percent of control), % at 10 µM;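 active = fluorescent GTP binding to Rab7 beads changed by at least 20 points from the 100% baseline, either direction, mostly lower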;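 also: median green fluorescence of bound Bodipy-FL-GTP per Rab7 bead population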
Rac1 act GTP bind: alters GTP binding to activated mutant human Rac1; P63000; percent activity (GTP binding), % at 10 µM; GST-Rac1 activated beads, fluorescent GTP binding, flow cytometry; actives lie on both sides; 100% means binding = to untreated wells; hit rate 0.11% among 190,000;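 active = GTP binding at least 20 percentage points away from the 100% baseline, in either direction, so actives lie on both sides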
The depositor's hits bear a star; [ ] = dose if it differs, or a comment.

SMILES	Cdc42 wt GTP	Rab2A wt mod	HRas wt GTP bind	Rac1 wt GTP bind	Rab7 wt GTP bind	Rac1 act GTP bind
COc1cc2[nH]c(=S)nc(NC3CCCCCC3)c2cc1OC	69*	69*	66*	60*	88	83
CCCc1nc2oc3c(=O)[nH]cnc3c2c2c1CCCC2	82	81	82	79*	93	85
O=C(O)c1ccccc1COc1ccccc1Cl	109	108	108	119	109	110
O=C(CS(=O)(=O)c1c[nH]c2ccccc12)N1CCc2ccccc21	96	98	95	95	102	95
C/C(=N\NC(=O)c1c[nH]c2ccccc12)c1ccc(C)o1	84	85	84	79*	92	92
COc1ccc(C(=O)Nc2nc3ccccc3[nH]2)cc1S(=O)(=O)N1CCOCC1	78*	77*	80	82	82	90
Cc1cc(C)nc(SCc2nnc(SCC(=O)Nc3cc(C(F)(F)F)ccc3Cl)o2)n1	98	97	99	98	98	97
O=C(CCl)Nc1cccn2ncnc12	114	113	110	120*[activator]	105	102
O=C(Cc1c(O)c2ccccc2[nH]c1=O)NC1CCCCCC1	103	100	101	103	99	99
N#C/C(=C(/O)COc1ccc(Br)cc1)c1nnc2n1CCCCC2	76*	77*	81	78*	80	75*
O=C(COc1ccccc1)N/N=C/c1ccc2c(c1)OCO2	89	86	88	91	93	87
O=C(O)C1CCCN1C(=O)OCc1ccccc1 (stereo unspecified)	128*[activator]	122*[activator]	121*[activator]	139*[activator]	120*[activator]	121*[activator]
COc1cc2[nH]c(=S)nc(NCc3ccccn3)c2cc1OC	83	82	83	76*	95	88
COc1cc2ncnc(NCc3cccs3)c2cc1OC	95	98	98	91	109	94
O=C(c1ccc2ncsc2c1)N1CCN(c2ccc(O)cc2)CC1	107	106	106	105	102	103
CC(C)CCNC(=O)Cc1ccc(Nc2nc(=S)[nH]c3ccccc23)cc1	80	75*	75*	73*	96	89
CC1(C)OC(=O)C(=Cc2ccc(-c3ccc(S(N)(=O)=O)cc3)o2)C(=O)O1	92	92	88	88	98	85
O=C(O)c1ccccc1C(=O)NCc1cccnc1	99	100	101	104	97	102
O=C(C1CCCO1)N1CCN(C(=S)Nc2ccccc2C(F)(F)F)CC1 (stereo unspecified)	108	125*[activator]	117	109	108	104
COc1cc(NS(=O)(=O)c2ccc(Nc3nc(-c4ccccc4)cs3)cc2)nc(OC)n1	71*	77*	79*	73*	80	82
Cc1ccc(O)c(N=Cc2cc(Cc3ccccc3)cc([N+](=O)[O-])c2O)c1	76*	74*	82	77*	79*	68*
O=C(CCCCCNC(=O)c1ccccc1)N=Nc1c(O)[nH]c2c(Br)cc(Br)cc12	92	98	97	99	112	90
Nc1c(S(=O)(=O)c2ccccc2)c2nc3ccccc3nc2n1/N=C/c1cccc(O)c1	74*	70*	73*	88	95	87
O=C(CCc1nnc(-c2ccc3c(c2)OCO3)o1)N1CCC(c2ccc(F)cc2)C1 (stereo unspecified)	81	82	87	88	96	79*
S=C(Nc1ccc(Oc2ccccc2)cc1)NC1CCCCCC1	79*	96	100	109	101	100
O=C(COC(=O)/C=C/c1cccc([N+](=O)[O-])c1)NCc1ccc2c(c1)OCO2	82	82	88	85	98	79*
